# Measurements published in PubChem BioAssay (Tox21).
# Several values for one entry are separate records, joined by “and”; a condition that tells them apart may be missing. Identical values can stand only once. Records with an inconclusive call do not appear. Entries that show only a call come without a potency. The source holds several records for some structures; these can differ, active in one and inactive in another. Activity calls are given as the source filed them. Calls come from the whole dose curve; as a rule, active = well fitted curve in the direction sought with a large enough effect in the repeat runs; inconclusive = weak or mixed curves; inactive = no such curve, though single readings can be large; an effect the other way counts as inactive or inconclusive.
# Key:
# [1] = qHTS RealTime-Glo MT Cell Viability Assay in HEK293 cells - 16 hour (AID 1224872); note: nearly all actives have a fitted effect of over 50% in size; note: potency is the fitted concentration of half-maximal effect
# Summary of the method: (§1)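 Luminescence generated by NanoLuc from substrate produced by living HEK293 cells served as the viability signal. Each value reflects the reading at its stated time point during continuous 40 h compound exposure at 37 C.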
# [2] = qHTS RealTime-Glo MT Cell Viability Assay in HepG2 cells - 8 hour (AID 1224873); note: nearly all actives have a fitted effect of over 55% in size; note: potency is the fitted concentration of half-maximal effect
# Summary of the method: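 HepG2 cells (600/well) mixed with RealTime-Glo MT reagent, settled 5 h at 37 C/5% CO2 before compound addition. Nonlytic NanoLuc luminescence from viable-cell prosubstrate reduction read repeatedly during 40 h treatment at 37 C.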
# [3] = qHTS RealTime-Glo MT Cell Viability Assay in HEK293 cells - 40 hour (AID 1224874); conditions: RealTime-Glo luminescence; max response: stronger effect = lower value; note: nearly all actives have a fitted effect of over 50% in size; note: potency is the fitted concentration of half-maximal effect
# Summary of the method: (§2)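 Viable HEK293 cells reduce a cell-permeant prosubstrate; the product diffuses out and is consumed by NanoLuc in the medium to give light. Compounds went in after a 5 h incubation and plates were read over the treatment course.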
# [4] = A CellTox Green Cytotoxicity Assay to monitor cytotoxicity in HEK293 cells - 24 hour (AID 1224875); note: nearly all actives have a fitted effect of over 45% in size; note: potency is the fitted concentration of half-maximal effect
# Summary of the method: (§3)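 Fluorescence intensity, read at 0, 8, 16, 24, 32 and 40 h of compound treatment, reflected dye binding to DNA of dead HEK293 cells; compounds (23 nL, DMSO) were added 5 h after plating cells with reagent.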
# [5] = A CellTox Green Cytotoxicity Assay to monitor cytotoxicity in HepG2 cells - 16 hour (AID 1224876); note: nearly all actives have a fitted effect of over 45% in size; note: potency is the fitted concentration of half-maximal effect
# Summary of the method: (§4)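 Using 1536-well format, dye-containing HepG2 suspension was seeded, allowed 5 h at 37 C/5% CO2, dosed by pintool with compounds, positive and negative controls, and imaged for fluorescence across 40 h.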
# [6] = qHTS RealTime-Glo MT Cell Viability Assay in HepG2 cells - 32 hour (AID 1224877); note: nearly all actives have a fitted effect of over 55% in size; note: potency is the fitted concentration of half-maximal effect
# Summary of the method: (§5)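 Tox21 10K library screened in qHTS format on HepG2 cells carrying RealTime-Glo reagents. Compounds were added after a 5 h preincubation, and the luminescent signal from continuous culture was measured repeatedly during 40 h treatment.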
# [7] = A CellTox Green Cytotoxicity Assay to monitor cytotoxicity in HepG2 cells - 24 hour (AID 1224878); note: nearly all actives have a fitted effect of over 45% in size; note: potency is the fitted concentration of half-maximal effect
# Summary of the method: as §4
# [8] = A CellTox Green Cytotoxicity Assay to monitor cytotoxicity in HepG2 cells - 40 hour (AID 1224879); note: nearly all actives have a fitted effect of over 40% in size; note: potency is the fitted concentration of half-maximal effect
# Summary of the method: as §4
# [9] = qHTS RealTime-Glo MT Cell Viability Assay in HEK293 cells - 0 hour (AID 1224880); note: top concentration of the series differs between compounds; nearly all actives have a fitted effect of over 45% in size
# Summary of the method: as §2
# [10] = A CellTox Green Cytotoxicity Assay to monitor cytotoxicity in HepG2 cells - 0 hour (AID 1224882); note: nearly all actives have a fitted effect of over 35% in size
# Summary of the method: as §4
# [11] = A CellTox Green Cytotoxicity Assay to monitor cytotoxicity in HepG2 cells - 32 hour (AID 1224883); note: nearly all actives have a fitted effect of over 50% in size; note: potency is the fitted concentration of half-maximal effect
# Summary of the method: as §4
# [12] = A CellTox Green Cytotoxicity Assay to monitor cytotoxicity in HEK293 cells - 8 hour (AID 1224884); note: nearly all actives have a fitted effect of over 35% in size; note: potency is the fitted concentration of half-maximal effect
# Summary of the method: as §3
# [13] = qHTS RealTime-Glo MT Cell Viability Assay in HepG2 cells - 16 hour (AID 1224885); note: nearly all actives have a fitted effect of over 50% in size; note: potency is the fitted concentration of half-maximal effect
# Summary of the method: as §5
# [14] = qHTS RealTime-Glo MT Cell Viability Assay in HEK293 cells - 24 hour (AID 1224886); note: nearly all actives have a fitted effect of over 50% in size; note: potency is the fitted concentration of half-maximal effect
# Summary of the method: as §1
# [15] = qHTS RealTime-Glo MT Cell Viability Assay in HEK293 cells - 8 hour (AID 1224887); note: nearly all actives have a fitted effect of over 50% in size; note: potency is the fitted concentration of half-maximal effect
# Summary of the method: as §2
# [16] = qHTS RealTime-Glo MT Cell Viability Assay in HepG2 cells - 0 hour (AID 1224889); note: nearly all actives have a fitted effect of over 50% in size
# Summary of the method: as §5
# [17] = A CellTox Green Cytotoxicity Assay to monitor cytotoxicity in HepG2 cells - 8 hour (AID 1224890); note: nearly all actives have a fitted effect of over 45% in size; note: potency is the fitted concentration of half-maximal effect
# Summary of the method: as §4
# [18] = qHTS assay to identify small molecule antagonists of the estrogen receptor alpha (ER-alpha) signaling pathway using the BG1 cell line in the presence of 0.1 nM 17-beta-estradiol - cell viability counter screen (AID 1259241); note: nearly all actives have a fitted effect of over 40% in size; note: potency is the fitted concentration of half-maximal effect
# Summary of the method: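 The cell line endogenously expresses full-length ER-alpha and carries four EREs driving luciferase. Cells are cultured 5 days hormone-free, treated 22 hr with compounds and 0.1 nM estradiol, then viability is read by fluorescence.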
# [19] = A CellTox Green Cytotoxicity Assay to monitor cytotoxicity in HEK293 cells - 32 hour (AID 1224881); note: nearly all actives have a fitted effect of over 40% in size; note: potency is the fitted concentration of half-maximal effect
# Summary of the method: as §3
# [20] = A CellTox Green Cytotoxicity Assay to monitor cytotoxicity in HEK293 cells - 16 hour (AID 1224888); note: nearly all actives have a fitted effect of over 35% in size; note: potency is the fitted concentration of half-maximal effect
# Summary of the method: as §3
compound,measurement,setting,value
ClC1=C(Cl)[C@]2(Cl)[C@H]3[C@H]([C@H]4C=C[C@H]3C4)[C@@]1(Cl)C2(Cl)Cl,Potency,[1],inactive
same,Potency,[2],inactive
same,max response,[3],-13.1% (inactive)
same,Potency,[4],inactive
same,Potency,[5],inactive
same,Potency,[6],inactive
same,Potency,[7],inactive
same,Potency,[8],inactive
same,Potency,[9],inactive
same,Potency,[10],inactive
same,Potency,[11],inactive
same,Potency,[12],inactive
same,Potency,[13],inactive
same,Potency,[14],inactive
same,Potency,[15],inactive
same,Potency,[16],inactive
same,Potency,[17],inactive
same,Potency,[18],inactive
COS(=O)(=O)c1ccc(C)cc1,Potency,[1],inactive
same,Potency,[2],inactive
same,max response,[3],16.1% (inactive)
same,Potency,[4],inactive
same,Potency,[5],inactive
same,Potency,[6],inactive
same,Potency,[7],inactive
same,Potency,[8],inactive
same,Potency,[19],inactive
same,Potency,[11],inactive
same,Potency,[12],inactive
same,Potency,[13],inactive
same,Potency,[14],inactive
same,Potency,[15],inactive
same,Potency,[20],inactive
same,Potency,[16],inactive
same,Potency,[18],inactive
ClCCN1CCOCC1,Potency,[1],inactive
same,Potency,[2],inactive
same,max response,[3],-16.3% (inactive)
same,Potency,[4],inactive
same,Potency,[5],inactive
same,Potency,[6],inactive
same,Potency,[7],inactive
same,Potency,[8],inactive
same,Potency,[9],inactive
same,Potency,[19],inactive
same,Potency,[10],inactive
same,Potency,[11],inactive
same,Potency,[13],inactive
same,Potency,[14],inactive
same,Potency,[15],inactive
same,Potency,[20],inactive
same,Potency,[17],inactive
same,Potency,[18],inactive
CCS(=O)(=O)c1cccnc1S(=O)(=O)NC(=O)Nc1nc(OC)cc(OC)n1,Potency,[1],inactive
same,Potency,[2],inactive
same,max response,[3],6.92% (inactive)
same,Potency,[4],inactive
same,Potency,[5],inactive
same,Potency,[6],inactive
same,Potency,[7],inactive
same,Potency,[8],inactive
same,Potency,[9],inactive
same,Potency,[19],inactive
same,Potency,[10],inactive
same,Potency,[11],inactive
same,Potency,[13],inactive
same,Potency,[14],inactive
same,Potency,[15],inactive
same,Potency,[20],inactive
same,Potency,[16],inactive
same,Potency,[17],inactive
same,Potency,[18],inactive
CNC(C)Cc1ccc2c(c1)OCO2 (stereo not given),Potency,[1],inactive
same,Potency,[2],inactive
same,max response,[3],-1.8% (inactive)
same,Potency,[4],inactive
same,Potency,[5],inactive
same,Potency,[6],inactive
same,Potency,[7],inactive
same,Potency,[8],inactive
same,Potency,[9],inactive
same,Potency,[19],inactive
same,Potency,[11],inactive
same,Potency,[12],inactive
same,Potency,[13],inactive
same,Potency,[14],inactive
same,Potency,[15],inactive
same,Potency,[20],inactive
same,Potency,[16],inactive
same,Potency,[17],inactive
same,Potency,[18],inactive
CCCCCCCCCBr,Potency,[1],inactive
same,Potency,[2],inactive
same,max response,[3],-6.03% (inactive)
same,Potency,[4],inactive
same,Potency,[5],inactive
same,Potency,[6],inactive
same,Potency,[7],inactive
same,Potency,[9],inactive
same,Potency,[19],inactive
same,Potency,[10],inactive
same,Potency,[11],inactive
same,Potency,[12],inactive
same,Potency,[13],inactive
same,Potency,[14],inactive
same,Potency,[15],inactive
same,Potency,[20],inactive
same,Potency,[16],inactive
same,Potency,[17],inactive
same,Potency,[18],inactive
C=CCOC(N)=O,Potency,[1],inactive
same,Potency,[2],inactive
same,max response,[3],0.832% (inactive)
same,Potency,[4],inactive
same,Potency,[5],inactive
same,Potency,[6],inactive
same,Potency,[7],inactive
same,Potency,[8],inactive
same,Potency,[9],inactive
same,Potency,[19],inactive
same,Potency,[10],inactive
same,Potency,[11],inactive
same,Potency,[13],inactive
same,Potency,[14],inactive
same,Potency,[15],inactive
same,Potency,[20],inactive
same,Potency,[16],inactive
same,Potency,[17],inactive
same,Potency,[18],inactive
CCCSP(=O)(OCC)SCCC,Potency,[1],inactive
same,Potency,[2],inactive
same,max response,[3],-0.268% (inactive)
same,Potency,[4],inactive
same,Potency,[5],inactive
same,Potency,[6],inactive
same,Potency,[7],inactive
same,Potency,[8],inactive
same,Potency,[9],inactive
same,Potency,[19],inactive
same,Potency,[11],inactive
same,Potency,[12],inactive
same,Potency,[13],inactive
same,Potency,[14],inactive
same,Potency,[15],inactive
same,Potency,[20],inactive
same,Potency,[17],inactive
same,Potency,[18],inactive
CCCCCCCCCCCCCCCCCCn1cc[n+](C)c1,Potency,[1],24.4 µM (active)
same,Potency,[2],inactive
same,Potency,[3],7.72 µM (active)
same,Potency,[4],21.7 µM (active)
same,Potency,[5],38.7 µM (active)
same,Potency,[6],24.4 µM (active)
same,Potency,[7],24.4 µM (active)
same,Potency,[8],19.4 µM (active)
same,Potency,[19],19.4 µM (active)
same,Potency,[10],inactive
same,Potency,[11],19.4 µM (active)
same,Potency,[12],24.4 µM (active)
same,Potency,[13],43.4 µM (active)
same,Potency,[14],15.4 µM (active)
same,Potency,[15],inactive
same,Potency,[20],27.4 µM (active)
same,Potency,[16],inactive
same,Potency,[17],38.7 µM (active)
Cc1cc(C)cc(OP(=O)(Oc2cc(C)cc(C)c2)Oc2cc(C)cc(C)c2)c1,Potency,[1],inactive
same,Potency,[2],inactive
same,max response,[3],-16.9% (inactive)
same,Potency,[4],inactive
same,Potency,[5],inactive
same,Potency,[6],inactive
same,Potency,[7],inactive
same,Potency,[8],inactive
same,Potency,[9],inactive
same,Potency,[19],inactive
same,Potency,[10],inactive
same,Potency,[11],inactive
same,Potency,[13],inactive
same,Potency,[14],inactive
same,Potency,[15],inactive
same,Potency,[20],inactive
same,Potency,[16],inactive
same,Potency,[17],inactive
same,Potency,[18],inactive
CCCCCCCCCCCCCCCC[N+](C)(C)C,Potency,[1],10.6 µM (active) and 21.9 µM (active)
same,Potency,[2],inactive and 49 µM (active)
same,Potency,[3],8.4 µM (active) and 21.9 µM (active) and 9.52 µM (active)
same,Potency,[4],23.7 µM (active) and 43.6 µM (active) and 19 µM (active)
same,Potency,[5],23.7 µM (active) and 49 µM (active) and 23.9 µM (active)
same,Potency,[6],43.6 µM (active) and 23.9 µM (active)
same,Potency,[7],21.1 µM (active) and 23.9 µM (active)
same,Potency,[8],21.1 µM (active) and 13.8 µM (active) and 21.3 µM (active)
same,Potency,[19],23.7 µM (active) and 43.6 µM (active) and 23.9 µM (active)
same,Potency,[10],inactive
same,Potency,[11],21.1 µM (active) and 19 µM (active)
same,Potency,[12],21.1 µM (active) and 49 µM (active)
same,Potency,[13],inactive and 54.9 µM (active) and 23.9 µM (active)
same,Potency,[14],9.42 µM (active) and 21.9 µM (active) and 9.52 µM (active)
same,Potency,[20],23.7 µM (active) and 49 µM (active) and 19 µM (active)
same,Potency,[17],54.9 µM (active) and 21.3 µM (active)
same,Potency,[18],inactive
CCc1nn(C)c(C(=O)NCc2ccc(C(C)(C)C)cc2)c1Cl,Potency,[1],0.0871 µM (active)
same,Potency,[2],inactive
same,Potency,[3],0.0977 µM (active)
same,Potency,[4],inactive
same,Potency,[5],inactive
same,Potency,[6],inactive
same,Potency,[7],inactive
same,Potency,[8],inactive
same,Potency,[19],inactive
same,Potency,[10],inactive
same,Potency,[11],inactive
same,Potency,[12],inactive
same,Potency,[13],inactive
same,Potency,[14],0.049 µM (active)
same,Potency,[15],4.36 µM (active)
same,Potency,[20],inactive
same,Potency,[16],inactive
same,Potency,[17],inactive
same,Potency,[18],0.77 µM (active)
